Measurements published in PubChem BioAssay (NCATS).
Unmarked numbers belong to inactive results. Inconclusive results are not listed. Entries that show only a call come without a potency. Activity calls are given as the source filed them. Unless noted, calls come from the whole dose curve; as a rule, active = well fitted curve in the direction sought with a large enough effect; inconclusive = small, poorly fitted or top-dose-only effect, or another doubt; inactive = no such curve, though single readings can be large; an effect the other way counts as inactive or inconclusive.

Assays:
[1] = Confirmation and Secondary Assay for Modulators of Hemoglobin Beta Chain Splicing at IVS2 654 locus (AID 910);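 note: HeLa cells stably carrying EGFP split by mutant beta-globin IVS2-654 intron; per-well total GFP intensity by laser scanning cytometry after 2-day treatment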
In short: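 Readout: per-well total peak green fluorescence (488 nm ex, 500–520 nm em) from objects 5–250 µm, reflecting correct splicing of an EGFP-654 reporter. Compounds were applied for 2 days at 37 °C to overnight-plated HeLa EGFP-654 cells; controls were DMSO and 500 nM IVS2-654 PNA.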

[2] = Confirmation and Secondary Assay for Modulators of Hemoglobin Beta Chain Splicing at IVS2 705 locus (AID 930);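 note: HeLa cells stably expressing the EGFP-705 splicing reporter; GFP fluorescence per well restored by corrected splicing of the IVS2-705 intron in EGFP; series mostly up to about 46 µM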
In short: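 First, HeLa EGFP-705 cells are seeded at 500/well in Optimem with 2% FCS and left overnight. Next, compound or DMSO is added for 2 days. Finally wells are laser-scanned and total peak GFP intensity scored.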

[3] = biological target: Cytochrome P450 2C19 (Homo sapiens) (UniProt P33261); assay: qHTS Assay for Inhibitors and Substrates of Cytochrome P450 2C19 (AID 899); note: potency is the fitted concentration of half-maximal effect; nearly all actives have a fitted effect of over 60% in size
In short: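 5nM enzyme + 10uM Luciferin-H EGE (=KM), 50mM KPO4; cpd pin-transferred, 10 min 37C; NADPH regen, 60 min 37C; stopped w/ luciferin detection reagent, 20 min; luminescence. Normalized to 57uM ketoconazole (AC100).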

[4] = biological target: DNA dC->dU-editing enzyme APOBEC-3G (Homo sapiens) (UniProt Q9HC16); assay: qHTS for inhibitors of Vif-A3G interactions: Validation (AID 588379)
In short: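 Yellow fluorescence (Ex 488, Em 500-530) of Vif-coexpressing HeLa A3G-eYFP cells, scanned by Acumen cytometer, reports blocked A3G degradation. Cells plated at 700/well overnight at 37 deg C before compound addition, then a further overnight compound incubation at 37 deg C.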

[5] = qHTS Assay for Identification of Small Molecule Antagonists for NFkB Signaling Pathway (AID 895; active = well fitted inhibition curve with a large enough effect in the signal ratio, with a control signal flat, not every such curve was filed as active; the % refers to the signal ratio)
In short: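 Beta-lactamase reporter read-out (460 and 530 nm emission ratio, 405 nm excitation, 2 hrs substrate loading RT) after 5 hr stimulation with 10 pM TNF alpha in compound-treated NFkB-bla ME-180 cells in low-serum medium.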

[6] = qHTS Assay for Identification of Small Molecule Agonists for Hypoxia Response Element Signaling Pathway (AID 914; active = well fitted activation curve with a large enough effect in the signal ratio, with a control signal flat, not every such curve was filed as active; the % refers to the signal ratio); details: ME-180 (cervical carcinoma) HRE-bla reporter, beta-lactamase ratio, CoCl2, 17 h; activation: stronger effect = higher value
In short: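 Positive modulation of EC50 CoCl2-induced hypoxia response element signaling is measured in ME-180 cells with a beta-lactamase reporter. Compounds are titrated, incubation runs 17 hours, and %Activity derives from the blue/green ratio.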

[7] = biological target: Pyruvate kinase PKM (Homo sapiens) (UniProt P14618); assay: qHTS Assay for Inhibitors of Human Muscle Pyruvate Kinase (AID 958); details: purified human PKM enzyme activity
In short: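 Enzyme was run at intermediate activity so both inhibitors and activators could be detected. ATP formed from ADP and PEP by 0.1 nM human PKM2 during a 1 h room-temperature incubation was quantified by coupled luciferase luminescence.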

[8] = biological target: Pyruvate kinase (Leishmania mexicana) (UniProt Q27686); assay: qHTS Validation Assay for Activators of Leishmania Mexicana Pyruvate Kinase (AID 959)
In short: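 qHTS eight-point titrations against 0.2 nM LmPYK (E451W) in imidazole buffer pH 7.2 with 0.5 mM PEP, 0.1 mM ADP; 1 h, room temperature. Readout: PKLight luminescence, normalized to neutral DMSO wells.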

[9] = VSVG counterscreen qHTS to identify inhibitors of SARS-CoV-2 cell entry (AID 1645847; calls by dose curve; note: potency is the fitted concentration of half-maximal effect; nearly all actives have a fitted effect of over 65% in size)
In short: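 Luminescence from a luciferase reporter, normalised to bald particle and VSV-G pseudotyped particle wells, is the read-out. Cells are HEK293 expressing human ACE2, exposed to compound 1 h before a 48 h particle infection at 37 °C.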

[10] = Confirmatory qHTS for VERO E6 Cytotoxicity Assay: Counterscreen for SARS-CoV-2 CPE Assay (AID 1508605; calls by dose curve; note: series mostly up to about 20 µM; nearly all actives have a fitted effect of over 60% in size)

Chain of Pyruvate kinase (Leishmania mexicana) (Q27686 2-499 E452W): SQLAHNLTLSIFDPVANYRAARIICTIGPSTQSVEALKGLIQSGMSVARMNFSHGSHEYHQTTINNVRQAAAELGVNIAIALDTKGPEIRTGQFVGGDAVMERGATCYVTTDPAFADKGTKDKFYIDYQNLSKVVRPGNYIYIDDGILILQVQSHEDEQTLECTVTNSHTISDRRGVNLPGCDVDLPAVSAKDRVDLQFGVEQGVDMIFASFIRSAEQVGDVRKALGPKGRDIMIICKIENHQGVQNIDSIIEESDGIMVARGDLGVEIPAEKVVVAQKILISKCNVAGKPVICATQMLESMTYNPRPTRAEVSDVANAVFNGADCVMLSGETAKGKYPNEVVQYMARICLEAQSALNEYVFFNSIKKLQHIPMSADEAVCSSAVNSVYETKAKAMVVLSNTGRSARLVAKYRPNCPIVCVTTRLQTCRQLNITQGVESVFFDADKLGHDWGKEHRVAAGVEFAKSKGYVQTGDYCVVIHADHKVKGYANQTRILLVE
Chain of DNA dC->dU-editing enzyme APOBEC-3G (Homo sapiens) (Q9HC16 whole entry, looked up): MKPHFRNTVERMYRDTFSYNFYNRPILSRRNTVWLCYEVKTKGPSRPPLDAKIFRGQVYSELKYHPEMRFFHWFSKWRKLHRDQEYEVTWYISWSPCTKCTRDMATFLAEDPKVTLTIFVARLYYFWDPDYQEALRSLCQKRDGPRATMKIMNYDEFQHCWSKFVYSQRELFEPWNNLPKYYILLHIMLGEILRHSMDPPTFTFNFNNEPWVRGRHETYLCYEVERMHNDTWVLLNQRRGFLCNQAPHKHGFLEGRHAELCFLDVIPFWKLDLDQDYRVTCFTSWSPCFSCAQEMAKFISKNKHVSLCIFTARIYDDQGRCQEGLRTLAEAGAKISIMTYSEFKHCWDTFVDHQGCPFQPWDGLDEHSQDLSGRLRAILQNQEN
Chain of Pyruvate kinase PKM (Homo sapiens) (P14618 whole entry, looked up): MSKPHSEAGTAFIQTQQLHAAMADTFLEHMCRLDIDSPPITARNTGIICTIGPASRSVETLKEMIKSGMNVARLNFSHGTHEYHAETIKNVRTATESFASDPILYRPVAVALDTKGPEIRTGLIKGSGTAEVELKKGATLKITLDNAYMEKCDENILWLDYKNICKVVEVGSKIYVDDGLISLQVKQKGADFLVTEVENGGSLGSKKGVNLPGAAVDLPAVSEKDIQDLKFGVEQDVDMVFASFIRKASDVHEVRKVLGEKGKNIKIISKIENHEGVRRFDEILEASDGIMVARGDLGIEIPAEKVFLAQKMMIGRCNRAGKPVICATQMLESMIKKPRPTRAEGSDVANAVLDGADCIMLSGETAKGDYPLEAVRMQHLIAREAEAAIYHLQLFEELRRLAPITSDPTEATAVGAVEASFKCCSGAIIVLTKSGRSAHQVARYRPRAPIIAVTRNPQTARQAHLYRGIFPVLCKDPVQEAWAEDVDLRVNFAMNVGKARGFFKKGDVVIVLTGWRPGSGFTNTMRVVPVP
Chain of Cytochrome P450 2C19 (Homo sapiens) (P33261 whole entry, looked up): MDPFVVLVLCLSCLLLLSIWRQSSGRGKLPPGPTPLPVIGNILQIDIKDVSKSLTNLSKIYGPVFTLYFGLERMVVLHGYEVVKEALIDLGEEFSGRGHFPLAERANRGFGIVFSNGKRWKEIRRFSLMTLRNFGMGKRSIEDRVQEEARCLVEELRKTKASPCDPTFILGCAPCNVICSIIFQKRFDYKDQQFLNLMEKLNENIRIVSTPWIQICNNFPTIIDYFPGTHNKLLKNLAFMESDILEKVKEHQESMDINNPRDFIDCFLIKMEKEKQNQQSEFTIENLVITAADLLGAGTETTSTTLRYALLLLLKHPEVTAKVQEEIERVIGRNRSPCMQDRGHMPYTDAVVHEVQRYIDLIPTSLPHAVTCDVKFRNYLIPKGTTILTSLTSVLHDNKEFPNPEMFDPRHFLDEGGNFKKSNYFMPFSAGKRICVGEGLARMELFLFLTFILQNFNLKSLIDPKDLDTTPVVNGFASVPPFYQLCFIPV

SMILES: CCC1/C=C/C=CCC(C)C(O)[C@@](C)(O)C(=O)C(C)C(O)C(C)C(=O)C(C)C(O)C(C)C=CC(=O)O[C@H]2C(C)C(CC1)O[C@]1(CCC(C)C(CC(C)O)O1)C2C (stereo not given in full)
- Potency [1]: inactive
- Potency [2]: inactive

SMILES: CC[C@@H](CO)NC(=O)[C@H]1C=C2c3cccc4c3c(cn4C)C[C@H]2N(C)C1
- Potency [3]: 126 nM (active)
- outcome [4]: inactive

SMILES: CCCN(CCC)C(=O)Cc1c(-c2ccc(Cl)cc2)nc2c(Cl)cc(Cl)cn12
- Potency [5]: inactive

SMILES: NNCc1cccc(O)c1
- activation [6]: 15.1%
- Potency [7]: 15800 nM (active)
- outcome [8]: inactive

SMILES: C/C1=C/C[C@@H](/C(C)=C/c2csc(C)n2)OC(=O)C[C@H](O)C(C)(C)C(=O)[C@H](C)[C@@H](O)[C@@H](C)CCC1
- Potency [9]: 60.7 nM (active)

SMILES: CC(C)(C)c1ccc(CN2CCN(C(c3ccccc3)c3ccc(Cl)cc3)CC2)cc1 (stereo not given)
- Potency [10]: inactive
